From PubChem
Pf growth 96h: P. falciparum growth inhibition at 96 hour, primary screen for plastid delayed-death inhibitors. P. falciparum luciferase reporter growth, 96 h. Potency, µM (top dose mostly 28.7 µM), inactives show at the highest dose activity change, negative = inhibition, most hits filed as inhibitors. AID 504834. 320,000 tested, 6.9% active; note: potency is the fitted concentration of half-maximal effect; % is set by controls: 0 for no effect and ±100 for the full control effect
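Infected RBCs, 2% Hct / 0.05% parasitemia final; luciferase-reporter P. falciparum; cpd 96 h, 37 C, 5% CO2; luciferase detection reagent; luminescence.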
Cycloheximide cs: counter-screen hit for Shiga toxin inhibitors, cycloheximide. max response, %. AID 2314. cell reporter, cycloheximide protein synthesis inhibition counterscreen. 300,000 tested, 12% active; in the data active = max response mostly above about 13%, no sharp cut-off; inactive = mostly below about 14%; note: read at 38.3 µM for the half of the compounds with a filed dose; 0% is about no effect
Pf growth 48h: inhibits P. falciparum growth in the first generation, 48 h | P. falciparum luciferase growth in erythrocytes, 48 h | Potency, µM (top dose mostly 28.7 µM), without a hit: top-dose activity change, negative = inhibition, actives largely listed as inhibitors | 310,000 tested, 5.9% active; note: potency is the fitted concentration of half-maximal effect; % is set by controls: 0 for no effect and ±100 for the full control effect
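Luminescence readout; reporter = integrated firefly luciferase in P. falciparum. RBC culture at 2% hematocrit, 0.1% parasitemia final, 37 C/5% CO2; decreased signal taken as growth inhibition.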
AMA1-RON2 inh: inhibitors of Plasmodium falciparum AMA1-RON2 interaction; Potency, µM (titrated, usually from 58.2 µM), inactives show top-dose activity change, negative = inhibition, hits mostly inhibitors; 360,000 tested, 0.2% active; AID 720542; AlphaScreen AMA1-biotinylated RON2 peptide binding;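 note: potency is the fitted concentration of half-maximal effect; 0% = vehicle wells and -100% = peptide control; nearly all actives have a fitted effect of over 45% in size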
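AMA1 (3D7) with his tag at 25 nM final met compounds first, then biotinylated RON2 peptide at 25 nM; detection used donor plus acceptor beads, 10 µg/mL apiece, read by AlphaScreen after 30 min at room temperature.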
Shiga toxin inh: blocks Shiga toxin action in Vero cells; Vero cells, Shiga toxin protein synthesis inhibition reporter; 290,000 tested, 9.2% active; inhibition, % at 38.7 µM; in the data active = inhibition mostly above about 28%, no sharp cut-off; inactive = mostly below about 43%; note: 0% is about no effect
SARS PLpro yeast: blocks SARS-CoV papain-like protease in a yeast assay; AID 485353; 330,000 tested, 0.19% active; S. cerevisiae expressing SARS-CoV PLpro, growth rescue; Potency, µM (top dose mostly 32.9 µM), for the others: at the highest dose activity, positive = growth rescue, usual class: activators; calls by dose curve; note: potency is the fitted concentration of half-maximal effect; 0% is about no effect; nearly all actives have a fitted effect of over 55% in size
An asterisk follows results filed as active; ? = inconclusive; . = no result given; + = active, no number; [ ] = another dose, or the depositor's remark. In the library only some 19% were active in any assay of this set; here they are far more common. Unless noted, calls come from the whole dose curve; as a rule, active = well fitted curve in the direction sought with a large enough effect; inconclusive = small, poorly fitted or top-dose-only effect, or another doubt; inactive = no such curve, though single readings can be large; an effect the other way counts as inactive or inconclusive.

SMILES | Pf growth 96h | Cycloheximide cs | Pf growth 48h | AMA1-RON2 inh | Shiga toxin inh | SARS PLpro yeast
Nc1c(C(=O)NCCN2CCOCC2)c2nc3ccccc3nc2n1CCc1ccccc1 | -19% | -2 | 9.3µM* | 28% | -11 | -3%
COc1ccc(N(C(=O)c2cnccn2)C(C(=O)NCc2ccccc2)c2ccc(O)cc2)cc1 (stereo unspecified) | 19% | 28* | 53% | -2% | 75* | -1%
CCc1ccc(/C(C)=N/NC(=O)CNC(=O)/C=C/c2ccco2)cc1 | . | . | . | 1% | . | .
CN1c2ccccc2C(C)(C)C12CC(c1cccc(S(=O)(=O)N3CCCC3)c1)=NO2 (stereo unspecified) | ? | -3 | 10µM* | 2% | -1 | -20%
Cc1c(C(=O)Nc2nc(-c3ccccn3)cs2)oc2ccccc12 | ? | . | 6.6µM* | 23% | . | 0%
Cc1ccc(S(=O)(=O)N2CCN(C(=O)CSc3n[nH]c(N)n3)CC2)c(C)c1 | -30% | . | ? | 14% | . | -1%
COc1ccc(OCC(=O)NCCCCCCNC(=O)COc2ccc(OC)cc2)cc1 | 2.9µM* | -1 | -14% | 0% | -4 | 8%
O=C(NCCc1ccccc1)c1ccc(Cl)c([N+](=O)[O-])c1 | 30% | 64* | 83% | -5% | 136* | -14%
COc1cccc(/C=N/NC(=O)c2cccc(N3CCCC3=O)c2)c1 | ? | 33* | 65% | -11% | 107* | 0%
N#CC[C@H](Cc1ccccc1)N1CCN(CCc2ccccc2)CCC1=O | 3.7µM* | -2 | -45% | -3% | -6 | -8%
Cc1sc2c(c1C)C(=O)NC(c1ccccc1F)N2 (stereo unspecified) | 102% | 31* | 63% | 0% | 100* | 3%
O=[N+]([O-])c1ccc(S(=O)(=O)NCCc2ccncc2)cc1 | 26% | -2 | ? | 4% | 14 | 3%
O=C(O)c1ccc(Nc2nc(-c3ccccc3)nc3ccccc23)cc1 | 24% | 20* | ? | 0% | 27 | 2%
CS(=O)(=O)Nc1ccc(-c2cnc3cccnn23)cc1 | . | . | . | 5% | . | .
COc1cc(C(=O)Nc2cc3c4c(c2)CC(=O)N4CCC3)cc(OC)c1OC | -18% | . | -21% | 11% | . | -4%
CCn1cc(C(=O)NC(C)C23CC4CC(CC(C4)C2)C3)cn1 (stereo unspecified) | 5.2µM* | -3 | ? | ? | -3 | 25%
NC(=O)C1CCCN(C(=S)Nc2ccccc2)C1 (stereo unspecified) | 26% | -3 | -2% | -18% | -10 | 10%
CCOC(=O)c1cc(-c2ccccc2)n[nH]1 | 227% | 19* | 139% | 8% | 47* | -1%
O=C(NCCc1ccccc1)C1CCN(S(=O)(=O)N2CCC3(CC2)OCCO3)CC1 | 55% | -3 | -14% | 12% | 1 | 3%
O=C(NC(=S)N1CCN(c2ccc(F)cc2)CC1)c1ccccc1 | . | . | . | 107% | . | .
N/C(Cc1cccs1)=N\OC(=O)COc1ccccc1Cl | . | 60* | 106% | 90% | 119* | -26%
COc1ccc(C(=O)CCc2ccccc2)c(O)c1 | . | . | . | 18% | . | .
CC(=O)Nc1ccccc1C(=O)N1CCN(Cc2ccccc2)CC1 | 18% | -4 | 1% | 8% | 11 | -3%
CN(c1nc(-c2ccc(Br)cc2)cs1)C1CCS(=O)(=O)C1 (stereo unspecified) | 21% | 19* | 130% | -2% | 43 | -2%
Cc1[nH]c(=O)[nH]c(=O)c1S(=O)(=O)Nc1cccc([N+](=O)[O-])c1C | 38% | -1 | 13% | 7% | -11 | 1%
SMILES | Pf growth 96h | Cycloheximide cs | Pf growth 48h | AMA1-RON2 inh | Shiga toxin inh | SARS PLpro yeast
COc1ccc(C(=O)COC(=O)CN2C(=O)c3ccccc3C2=O)c(OC)c1 | 43% | -4 | ? | 11% | -14 | 0%
O=C(Nc1nc(-c2cc3ccccc3oc2=O)cs1)c1ccc(Br)o1 | -1%[5.75 µM] | 15 | -1% | 4% | 71 | -3%
COc1ccc(C(N)c2csc(Nc3ccc(S(C)(=O)=O)cc3)n2)cc1 (stereo unspecified) | . | . | . | 80% | . | .
CCN(CC)C(=O)C1=C(C)N(Cc2ccc(F)cc2)C(=O)C(CC(=O)NCC2CCCCC2)C1 (stereo unspecified) | . | . | . | -4% | . | .
CN(C)C(CNC(=O)c1cc2ccccc2oc1=O)c1ccccc1 (stereo unspecified) | 35% | 27* | 26% | 5% | 90* | -4%
COc1ccc(Cl)cc1-c1nc(-c2ccc(NC(=O)c3ccncc3)cc2)no1 | . | . | . | -9% | . | .
COc1ccccc1NC(C)=[N+](C)CCNS(=O)(=O)c1ccc(Cl)cc1 | -11% | 1 | -4% | -21% | 25 | -1%
O=C(O)C(Cc1c[nH]c2ccccc12)N1C(=O)C2C3c4ccccc4C(c4ccccc43)[C@@H]2C1=O (stereo partly specified) | ? | 1 | -9% | -10% | -11 | 0%
CSc1ccccc1C(=O)Nc1ccc2c(c1)OCCO2 | ? | 23 | 37% | -6% | 64 | .
COc1ccc(/C=c2/sc3n(c2=O)C(c2ccccc2OC)C2=C(N=3)c3ccccc3CC2)cc1O (stereo unspecified) | 2.3µM* | 1 | 2.1µM* | 16% | -21 | 6%
Cc1ccc(NC(=O)C2CCN(S(=O)(=O)c3c(C)n[nH]c3C)CC2)nc1 | 60% | -4 | -4% | -6% | -17 | 1%
Cc1c(OC(=O)N(C)C)ccc2c1O/C(=C\c1ccco1)C2=O | 34% | 47* | 33% | -6% | 91* | -4%
COc1cc2c(c(OC)c1OC)-c1c(cc3c(c1O)OCO3)C[C@@H](C)[C@@H](C)C2 | 10µM* | -8 | ? | -16% | -11 | -13%
O=C1c2oc3ccc(F)cc3c(=O)c2C(c2ccc(F)cc2)N1CCCN1CCOCC1 (stereo unspecified) | . | . | . | -1% | . | .
COc1ccc(-c2cc(C(F)F)n3ncc(C(=O)N4CCN5CCCC5C4)c3n2)cc1 (stereo unspecified) | 9.3µM* | -3 | ? | -8% | 14 | 2%
CN(C)S(=O)(=O)Oc1cccc(C(=O)Nc2ccccc2Cl)c1 | 16% | 41* | 66% | 4% | 93* | 0%
Cc1ccc(-c2nnc(-c3cccc(NC(=O)c4cccs4)c3)o2)cc1 | 142% | 11 | ? | -14% | 39* | -6%
CCCS(=O)(=O)c1c(S(=O)(=O)CCC)c2ccc(C(N)=O)cn2c1C(=O)c1ccccc1 | 6% | -1 | -29% | 15% | 2 | -7%
Clc1cccc(Cl)c1CSc1nnc([C@@H]2CCCN2)o1 | 45% | -1 | 6% | 53% | 21 | 1%
O=C(O)/C=C/C(=O)Nc1ccccc1-c1ccccc1NC(=O)/C=C/C(=O)O | ? | -1 | 0% | 0% | -5 | 1%
Cc1cc(-c2ccccc2C(=O)Nc2ccccc2O)on1 | -2% | -3 | 6% | 7% | -5 | 1%
CC1(OC(=O)CCc2ccccc2)C(=O)C=C2C=C(c3ccc(C#N)cc3)N(CCc3c[nH]c4ccccc34)C=C2C1=O (stereo unspecified) | ? | -4 | 12µM* | -2% | -9 | -1%
CCOC(=O)C1CCCCN1C(=O)CCn1nnnc1CN1CCOCC1 (stereo unspecified) | 6% | -7 | 14% | -1% | 16 | 4%
O=C(CCc1ccccc1)NNC(=O)c1ccccc1Cl | 2.9µM* | -4 | ? | 84% | . | 4%
Cc1cc(NC(=O)CSCC(=O)OCc2nnc(-c3ccc(F)cc3)o2)no1 | . | . | . | 12%[11.6 µM] | . | 3%
CSc1nsc2nc(=O)c(/C=C3\C=Nc4ccccc43)c(N)n12 | 37% | 10 | 7% | -5% | 36 | -9%
